Sampled rows, rich in hits. Any-hit rate of the full collection: about 3.8%.
Y pestis TopoI – inhibitors of Yersinia pestis topoisomerase I; Y. pestis Topo-I cleavage product accumulation, plate reader; activity, % at 10 µM; actives 0.064% (n = 360,000); AID 504884; in the data active = activity above about 50%, passing the limit was not always enough
Mtb hypoxia rep – Mtb hypoxia fluorescent reporter inhibition. M. tuberculosis hypoxia-regulated fluorescent reporter, fluorescence. actives 0.1% (n = 300,000). fluorescence inhibition, % (no concentration beside the values); in the data active = fluorescence inhibition mostly above about 23%, no sharp cut-off; inactive = mostly below about 17%
FBA Mtb inh – inhibitors of M. tuberculosis fructose-bisphosphate aldolase; P9WQA3; purified M. tuberculosis FBA, fluorescence read-out; inhibition, % at 1 µM; actives 2.3% (n = 360,000); AID 588726;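 note: 0% = vehicle and 100% = reference inhibitor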
Target sequence (P9WQA3 whole entry, looked up): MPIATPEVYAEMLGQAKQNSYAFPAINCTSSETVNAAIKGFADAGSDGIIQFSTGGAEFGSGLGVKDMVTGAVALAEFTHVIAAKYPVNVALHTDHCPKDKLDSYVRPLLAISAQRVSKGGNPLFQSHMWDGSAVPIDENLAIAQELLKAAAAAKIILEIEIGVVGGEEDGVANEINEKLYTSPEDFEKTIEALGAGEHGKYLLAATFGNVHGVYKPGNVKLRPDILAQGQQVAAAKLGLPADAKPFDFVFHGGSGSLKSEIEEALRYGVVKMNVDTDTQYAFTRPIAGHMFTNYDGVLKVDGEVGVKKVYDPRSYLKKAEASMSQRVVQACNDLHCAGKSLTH
PrPC TRFRET – inhibitors of human cell surface prion protein PrPC; P04156; TR-FRET read-out; inhibition, % at 13.8 µM; actives 0.43% (n = 370,000); in the data active = inhibition above about 24%; note: 0% = median of the test wells and 100% = reference compound wells
GDH-TPI counter-1 – inhibits GDH-TPI coupling enzymes, artifact for Mtb FBA screen. GDH-TPI coupled enzyme counterscreen, NADH absorbance. inhibition, % at 4.8 µM. actives 1.2% (n = 360,000); in the data active = inhibition above about 30%;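 note: 0% = DMSO wells and 100% = wells lacking the enzyme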
PrP 5UTR inh – inhibition of PrP 5' UTR reporter expression; cell-based PrP 5' UTR mRNA reporter, plate reader; inhibition, % (concentration not given with the values); actives 0.35% (n = 340,000); in the data active = inhibition above about 52%; note: 0 = median of the neutral control wells
Mtb FBA confirm – Mtb FBA inhibition, confirmed; shares compounds with FBA Mtb inh; purified M. tuberculosis FBA, fluorescence read-out; inhibition, % at 1 µM; actives 78% (n = 5,600); AID 651616;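 note: 0% = vehicle wells and 100% = reference inhibitor wells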
GDH-TPI counter-2 – GDH-TPI inhibition counter-screen for FBA inhibitors. shares compounds with FBA Mtb inh. GDH-TPI coupled enzyme counterscreen, fluorescence. inhibition, % at 1 µM. actives 81% (n = 5,600); in the data active = inhibition above about 10%
GDH-TPI DR – counter-screen for M. tuberculosis FBA inhibitors: GDH-TPI dose response; shares compounds with FBA Mtb inh; GDH-TPI coupled enzyme assay, fluorescence, artifact counterscreen; IC50, µM; actives 79% (n = 170); AID 652145; call rule not given here
Active calls of the source: *; . = no result shown; + = active, no number. Cut-off read from the data, not from the text of the source, unless noted: active = inhibition above about 27%; inactive = the rest.

SMILES	Y pestis TopoI	Mtb hypoxia rep	FBA Mtb inh	PrPC TRFRET	GDH-TPI counter-1	PrP 5UTR inh	Mtb FBA confirm	GDH-TPI counter-2	others
Nc1c(Cl)cc(Cl)cc1C(=O)OCC(=O)N1CCOCC1	-5	3	101*	-4	4	-33	+	+
N#Cc1nc(-c2ccccc2F)oc1NCCN1CCOCC1	1	.	36*	-6	12	-3	84*	81*
CCCn1c(-c2ccc(OC)cc2)nc2nc3ccccc3nc21	-3	2	42*	-8	43*	-10	98*	79*
CC(=NNC(=O)C(N)=O)c1cccc(C(F)(F)F)c1	.	5	.	.	.	.	.	.
COc1ccc(/C=C2\Oc3ccccc3C2=O)cc1	5	.	84*	4	12	30	18	8	GDH-TPI DR=1.6*
CCOCCCNC(=O)c1oc2ccc3c(c2c1C)C(O)CC(C)(C)O3 (stereo unspecified)	2	-10	33*	1	21	-22	35*	25*
Cc1ccccc1CS(=O)(=O)CCC(=O)N1CCN(c2ccc(N3CCOCC3)nn2)CC1	9	1	35*	-14	0	-19	66*	60*
O=C(NN=Cc1ccccc1)c1ccc(OCc2ccccc2)cc1	.	9	.	.	.	.	.	.
CCN1CCN(CC(=O)N2N=C(c3cccs3)CC2c2ccc(F)cc2)C(=O)C1=O (stereo unspecified)	7	2	-3	-16	10	-29	.	.
CCOC(=O)c1c2ccccc2[n+]([O-])n1C(C)C(N)=O (stereo unspecified)	.	20	.	.	.	.	.	.
Cc1ccccc1COc1ccc(C=NNC(=O)c2nnn(-c3nonc3N)c2CN2CCC(C)CC2)cc1	.	3	.	.	.	.	.	.
Cn1c(=O)c2cc(NC(=O)NCc3ccccc3)ccc2n1C/C=C/c1ccccc1	19	.	77*	12	7	.	99*	60*
Cc1cc(OC(C(=O)O)c2ccccc2)c2c(C)c(Cc3ccccc3)c(=O)oc2c1 (stereo unspecified)	-3	2	46*	10	23	-22	1	-1
CC1CCCC(C)N1CC(O)COC1CCC(C(C)(C)C)CC1 (stereo unspecified)	3	-8	29*	6	-6	-9	112*	98*
C=CCC(CC(=O)N(CCO)Cc1ccccc1)C(=O)NC(COC(=O)C(CC=C)Cc1ccc(F)cc1)Cc1c[nH]c2ccccc12 (stereo unspecified)	.	-4	.	.	.	.	.	.
COC(=O)C=Cc1ccc2c(c1)S(=O)(=O)N(c1cccc(OC)c1)C2CC(=O)OC (stereo unspecified)	.	7	.	.	.	.	.	.
Cc1nc(CS(=O)(=O)c2ccc(Cl)cc2)cc(Sc2ccccc2Cl)n1	23	.	31*	-2	3	-13	110*	98*
CCC(C)C1CNCCN1CCc1cccc(F)c1 (stereo unspecified)	.	6	.	.	.	.	.	.
CCC(C)CN1C(=O)NC(c2ccccc2)C(C(C)=O)=C1C (stereo unspecified)	.	10	.	.	.	.	.	.
CC1=CC(c2ccccc2)n2nc(N3C(=O)CCC3=O)nc2N1 (stereo unspecified)	6	18	104*	-4	3	-17	74*	41*
Cc1ccc(-c2c(C#N)c(N)nc3c2CCCCCC3)o1	-3	17	31*	0	26	-5	51*	38*
OC[C@@H]1[C@@H](c2ccccc2)C(c2cccc(Cl)c2)=NN1c1ccccc1	-26	4	50*	11	-6	-5	122*	134*
C=CCOC(=O)C1=CC(c2csc3ccccc23)C(CCCO)C(OCC)O1 (stereo unspecified)	.	21	.	.	.	.	.	.
CCOC(=O)CC(C)=NNc1nc(-c2ccccc2)cs1	.	5	.	.	.	.	.	.
C=CCNC(=O)C(=O)NCC1CCCN1CC (stereo unspecified)	1	10	-1	-4	-7	-18	.	.
SMILES	Y pestis TopoI	Mtb hypoxia rep	FBA Mtb inh	PrPC TRFRET	GDH-TPI counter-1	PrP 5UTR inh	Mtb FBA confirm	GDH-TPI counter-2	others
CC(Oc1ccc2c3c(c(=O)oc2c1)CCC3)C(=O)NC1CCN(Cc2ccccc2)CC1 (stereo unspecified)	3	6	22	3	10	12	.	.
CN(C)CCCNC(=O)c1cccc(-c2cnc3cccnn23)c1	-2	.	102*	-3	5	.	+	+
CCOC(=O)C1CCN(c2nc(C)cc(C)c2C#N)CC1	15	13	28*	7	0	-20	170*	124*
O=C(Cc1ccccc1)Nc1nnc(-c2cccs2)s1	11	.	68*	-7	23	-23	106*	83*
COc1nccnc1NS(=O)(=O)c1ccc(NC=C2CCCCC2=O)cc1	.	16	.	.	.	.	.	.
NC(=O)c1nsc(C(=O)N(c2ccccc2F)C(C(=O)NCc2ccccc2)c2ccc(O)cc2)c1N (stereo unspecified)	7	13	45*	15	19	-3	8	-7
OCCNc1nc2ccccc2nc1NCCO	9	9	35*	-6	16	-15	+	173*
Cc1c(NS(=O)(=O)c2cc(C(=O)NCC3CCCO3)cc(Cl)c2Cl)c(=O)n(-c2ccccc2)n1C (stereo unspecified)	-9	3	0	0	-1	-26	.	.
O=C(NC1CCCCCC1)c1ccc2nc3cc(Cl)ccc3c(=O)n2c1	-5	-3	3	2	7	-1	.	.
O=C(Nc1ccc(Cc2ccncc2)cc1)c1cccc([N+](=O)[O-])c1	0	2	-1	-5	1	-25	.	.
NC(=NOC(=O)Cc1ccccc1)c1ccc([N+](=O)[O-])cc1	.	-8	.	.	.	.	.	.
Cn1c2ccccc2c(=O)c2ccc(Cl)cc21	7	.	106*	-4	6	.	64*	44*
CCC(C)NC(=O)c1cc(-c2cccs2)nc2ccccc12 (stereo unspecified)	6	-1	94*	-7	21	-13	101*	92*
CC(=NNC(=O)c1cccc(Br)c1)c1ccc(Br)cc1	.	8	.	.	.	.	.	.
COC(=O)c1c(NC(=O)C2C3CCC(O3)C2C(=O)O)sc2c1CCCCCC2 (stereo unspecified)	8	15	61*	5	6	-22	95*	78*
O=C(Nc1cccc2ccccc12)N1CCN(c2ccccc2)CC1	-4	.	27*	-1	4	-4	115*	100*
O=C(NCCc1ccccc1)c1ccccc1C(=O)NCCc1ccccc1	-1	10	1	3	9	.	.	.
N#Cc1ccc(/C=C\c2nccc3c2[nH]c2ccccc23)cc1	-4	9	54*	8	8	-51	54*	45*
CCOc1ncccc1C(=O)OCC(=O)Nc1ccc(-c2nc3ccc(C)cc3s2)cc1	5	4	34*	4	14	-30	33*	23*
COCCNC(=O)c1c(NC(=O)c2ccco2)n(Cc2ccccc2)c2nc3ccccc3nc12	7	-2	75*	-5	5	-18	65*	65*
